Experimental data from the supplement of paper PMC7156485.
± gives the standard deviation of the averaged measurements.

Columns and labels:
Conditions in all cases: concentration: 10 µM; 24 h
HCC1569 [1] = assay: cell number relative to DMSO (% of DMSO); higher = more cells (less growth inhibition / toxicity)
How it was run: (§1)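 Cell number or H1.0 nuclear intensity appears as percent of the plate control, based on the median of replicates. Measurements came from HCC1569 and TDF cells exposed in triplicate to compounds at 10 µM for 24 h at 37 °C, then imaged in six fields per well at ×10. Positional effects were smoothed out of HCC1569 values.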

TDF [2] = assay: as above
How it was run: as §1

TDF [3] = assay: H1.0 immunofluorescence intensity relative to DMSO (% of DMSO); higher = stronger H1.0 induction, active = 120 or more
How it was run: as §1

HCC1569 [4] = assay: H1.0 immunofluorescence intensity relative to DMSO (% of DMSO); higher = stronger H1.0 induction, active = 140 or more
How it was run: as §1
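Wherever H1.0 immunofluorescence intensity relative to DMSO is given: TDF is a line of transformed human dermal fibroblasts of mesenchymal origin.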
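Wherever cell number relative to DMSO is given: TDF denotes transformed human dermal fibroblasts of mesenchymal origin.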

Row | Compound | cell number (HCC1569 [1]) | cell number (TDF [2]) | H1.0 immunofluorescence intensity (TDF [3]) | H1.0 immunofluorescence intensity (HCC1569 [4])
1 | CCC1C=CC=CCC(C)C(O)C(C)(O)C(=O)C(C)C(O)C(C)C(=O)C(C)C(O)C(C)C=CC(=O)OC2C(C)C(CC1)OC1(CCC(C)C(CC(C)O)O1)C2C (centres undefined) [Oligomycin A] | 79.8 ± 16 | 87 ± 27 | 93.9 (inactive) | 114 (inactive)
2 | Cl.NC(=O)c1ccc(OCC(O)CN2CC=C(c3ccc(F)cc3)CC2)cc1 (centres undefined) | 105 | 107 | 96.4 (inactive) | 106 (inactive)
3 | CCNC1=Nc2ccc(Cl)cc2C(C)(c2ccccc2)O1.Cl (centres undefined) | 92.5 | 105 | 97.3 (inactive) | 141 (active)
4 | CCN(CC)c1ncnc2c1ncn2C1OC(COP(=O)([O-])OP(=O)([O-])C(Br)(Br)P(=O)([O-])O)C(O)C1O.[Na+].[Na+].[Na+] (centres undefined) | 102 | 101 | 92.6 (inactive) | 96.5 (inactive)
5 | CCCCCC=CCC=CCC=CCC=CCCCC(=O)NCC(=O)O [N-arachidonylglycine] | 101 | 99.4 | 98.2 (inactive) | 99.6 (inactive)
6 | CC(C)NP(=O)(NC(C)C)OP(=O)(NC(C)C)NC(C)C [Tetraisopropyl pyrophosphoramide] | 99.2 | 104 | 94.9 (inactive) | 105 (inactive)
7 | CNC(=O)OCC[N+](C)(C)C.[Cl-] [Methylcarbamylcholine chloride] | 101 | 92.5 | 99.2 (inactive) | 95.8 (inactive)
8 | C[N+](C)(C)CC#CCN1CCCC1=O.[I-] [Oxotremorine methiodide] | 106 | 97 | 100 (inactive) | 98.8 (inactive)
9 | COc1ccc2c(c1O)-c1cccc3c1C(C2)N(C)CC3.Cl (stereo not drawn) [R(-)-Apocodeine hydrochloride] | 103 | 89.9 | 97.6 (inactive) | 87.5 (inactive)
10 | COc1ccc2c(c1)C13CCCCC1C(C2)NCC3.Cl (centres undefined) [3-Methoxy-morphanin hydrochloride] | 99.1 | 107 | 97.3 (inactive) | 99.5 (inactive)
11 | O=P1(N(CCCl)CCCl)NCCCO1 (centres undefined) [Cyclophosphamide] | 107 | 95.5 | 101 (inactive) | 101 (inactive)
12 | NCCCP(=O)(O)O [3-Aminopropylphosphonic acid] | 97.9 | 90.3 | 95.4 (inactive) | 101 (inactive)
13 | CCC1C2CC3C4N(C)c5ccccc5C45CC(C2C5O)N3C1O (centres undefined) [Ajmaline] | 101 | 86.8 | 96.9 (inactive) | 93.1 (inactive)
14 | CC12CCC(O)CC1CCC1C2CCC2(C)C(c3ccc(=O)oc3)CCC12O (centres undefined) [Bufalin] | 52.7 | 45 | 114 (inactive) | 107 (inactive)
15 | Br.CN1CCc2cc(O)cc3c2C1Cc1ccc(O)c(O)c1-3 (stereo not drawn) [R(-)-2,10,11-Trihydroxyaporphine hybrobromide] | 99 | 113 | 84.4 (inactive) | 94.3 (inactive)
16 | CCC1=CC2CN3CCc4c([nH]c5ccccc45)C(C(=O)OC)(C2)C13 (centres undefined) [Catharanthine] | 104 | 94.7 | 102 (inactive) | 92.1 (inactive)
